Compound activity deposited in PubChem BioAssay by National Center for Advancing Translational Sciences (NCATS).
A selection: hits, their analogues and other compounds. The true share with any hit is near 19%.
HT1080NT lethal = kills 2HG-producing HT-1080-NT fibrosarcoma cells; Potency, µM (doses to about 46.1 µM), for inactives: at the top dose activity, negative = less viability, usual class: cytotoxic; HT-1080-NT fibrosarcoma viability, CellTiter-Glo ATP luminescence, 48 h; AID 686970; actives 1.6% (n = 360,000);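 note: NT is the 2HG producing partner of a matched IDH1 knockdown line; potency is the fitted concentration of half-maximal effect; 0% = DMSO-treated cells and -100% = media-only wells without cells; nearly all actives have a fitted effect of over 55% in size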
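HT-1080-NT fibrosarcoma cells (2HG-overproducing), 750 cells/well in RPMI with 5% FBS, dosed after 2 h and incubated 48 h at 37C. CellTiter-Glo luminescence normalized to DMSO and no-cell wells; concentration-response curves fitted and classed.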
ELG1 repair inh = blocks ELG1-dependent DNA repair in HEK293T cells. AID 504467. Potency, µM (doses to about 46.1 µM), without a hit: top-dose activity change, negative = inhibition, usual class: inhibitors. HEK293T ELG1-luciferase reporter, luminescence, 16 h; DNA damage induced by 5-fluorouridine. actives 2.3% (n = 330,000); note: potency is the fitted concentration of half-maximal effect; nearly all actives have a fitted effect of over 55% in size
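Quantitative HTS, concentration-response format. 2,000 cells/well co-treated with 5-fluorouridine and compound, 16 hr in 5% CO2 at 37 °C; ONE-Glo luminescence read after 30 min.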
DT40 TDP1 no CPT = qHTS for Inhibitors of human tyrosyl-DNA phosphodiesterase 1 (TDP1): qHTS in cells in absence of CPT | Potency, µM (titrated, usually from 46.2 µM), inactives show at the top dose activity change, negative = growth inhibition, usual class: inhibitors | actives 15% (n = 420,000) | DT40 Tdp1-/- hTDP1 cells, no CPT, ATP luminescence, 48 h; note: potency is the fitted concentration of half-maximal effect; nearly all actives have a fitted effect of over 55% in size
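Camptothecin absent (DMSO only). Human TDP1-complemented DT40 knockout cells, 400 cells/well, 37 °C for minimum 48 hr; ATP measured via CellTiter-Glo, 30 min dark incubation, luminescence.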
TDP1 cell CPT = DT40-hTDP1 cell growth loss with CPT; Potency, µM (top dose mostly 46.2 µM), for the others: top-dose activity change, negative = growth inhibition, hits mostly inhibitors; chicken DT40 Tdp1-/-;hTDP1 cells + 20 nM CPT, ATP luminescence, 48 h; actives 12% (n = 420,000); AID 686979; note: potency is the fitted concentration of half-maximal effect; nearly all actives have a fitted effect of over 55% in size
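Chicken DT40 Tdp1-/- cells complemented with human TDP1, 400 cells/well, exposed to compounds plus 20 nM camptothecin for at least 48 h at 37 C; viability read as ATP content by CellTiter-Glo luminescence.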
IL1B secr inh = blocks inflammasome-driven IL-1 beta release. THP-1 LPS/ATP IL-1B secretion, AlphaLISA, 16 h; stronger effect = lower value. activity change, % at 57.5 µM. actives 4.7% (n = 360,000). AID 743279; in the data active = activity change below about -50%; inconclusive = mostly about -30% to -49%
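Secreted IL-1B measured by AlphaLISA bead assay after 16 h compound exposure of THP-1 cells; compounds (final up to 57.5 uM) added 1 h before LPS (250 ng/mL) and ATP (1.25 mM) stimulation; lower signal means less secretion.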
HT1080 IDH1KD tx = kills HT-1080 cells with IDH1 knockdown; AID 686971; actives 2% (n = 360,000); Potency, µM (series often up to 46.1 µM), inactives show at the highest dose activity, negative = toxicity, usual class: cytotoxic; HT-1080 IDH1 knockdown viability, ATP luminescence, 48 h;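 note: potency is the fitted concentration of half-maximal effect; 0% = DMSO wells and -100% = cell-free medium wells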
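CellTiter-Glo luminescence after 48 h compound exposure at 37 degrees C of IDH1-knockdown HT-1080 cells in 5% FBS RPMI. %Activity scaled between DMSO wells and cell-free media wells, with curves fitted and assigned curve classes.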
Starred values were filed as active, the others as inactive; [ ] = dose if it differs, or a comment. Unless noted, calls come from the whole dose curve; as a rule, active = well fitted curve in the direction sought with a large enough effect; inconclusive = small, poorly fitted or top-dose-only effect, or another doubt; inactive = no such curve, though single readings can be large; an effect the other way counts as inactive or inconclusive. Unless noted, % is set by controls: 0 for no effect and ±100 for the full control effect.

Screening COc1cc(NC(=O)N2CCC(CN3CCCCCC3)CC2)cc(OC)c1OC returned DT40 TDP1 no CPT -2% and TDP1 cell CPT 2%.
For COC(=O)[C@@]1(Sc2ccc(C)cc2)CC(=O)N[C@@H]1c1ccc(Br)cc1 the results were HT1080NT lethal -21%, DT40 TDP1 no CPT -29%, TDP1 cell CPT -24%, IL1B secr inh 58 and HT1080 IDH1KD tx inconclusive.
For Cc1cc(C)nc(/N=C(\N)Nc2ccccc2-c2ccccc2)n1 the results were HT1080NT lethal inconclusive, ELG1 repair inh inconclusive, DT40 TDP1 no CPT 12µM*, TDP1 cell CPT 16µM*, IL1B secr inh -98* and HT1080 IDH1KD tx inconclusive.
`O=C(Nc1ccccc1C(=O)NC1CC1)c1ccccc1` gave HT1080NT lethal 0%[9.24 µM], ELG1 repair inh 23%, DT40 TDP1 no CPT 15%, TDP1 cell CPT 0%, IL1B secr inh -12 and HT1080 IDH1KD tx -3%.
Screening O=S(=O)(NCC(c1ccco1)N1CCN(c2ccccc2F)CC1)c1ccccc1 (stereo not given) returned HT1080NT lethal -2%, ELG1 repair inh -10%, DT40 TDP1 no CPT inconclusive, TDP1 cell CPT 0%, IL1B secr inh -2 and HT1080 IDH1KD tx 2%.
COc1ccc(Cn2ccc3nc(C)c(C(=O)N4CCN(c5ccccc5F)CC4)cc3c2=O)cc1 was read as DT40 TDP1 no CPT 18µM* and TDP1 cell CPT 23µM*.
`COc1ccc(C(=O)Nc2nnc(-c3cccs3)s2)cc1` gave HT1080NT lethal -26%, ELG1 repair inh inconclusive, DT40 TDP1 no CPT 12µM*, TDP1 cell CPT 10µM*, IL1B secr inh 33 and HT1080 IDH1KD tx inconclusive.
COc1ccc2c(c1)c1c(c(=O)n(Cc3ccccc3)c(=O)n1CC(=O)Nc1ccc(C)cc1C)n2C was read as DT40 TDP1 no CPT 15% and TDP1 cell CPT 3%.
COc1ccccc1C(=O)Nc1ccc(S(=O)(=O)N2CCOCC2)cc1 was read as HT1080NT lethal 3%, ELG1 repair inh -12%, DT40 TDP1 no CPT inconclusive, TDP1 cell CPT inconclusive, IL1B secr inh -5 and HT1080 IDH1KD tx 4%.
COc1ccc(Cn2c(CCC(=O)Nc3ccc(OC)c(Cl)c3)nc3cccnc32)cc1 was read as DT40 TDP1 no CPT inconclusive and TDP1 cell CPT -22%.
For COCC1CCCN(Cc2cn(-c3ccccc3)nc2-c2ccc3c(c2)OCO3)C1 (stereo not given) the results were HT1080NT lethal 0%, ELG1 repair inh -24%, DT40 TDP1 no CPT -28%, TDP1 cell CPT -12%, IL1B secr inh -7 and HT1080 IDH1KD tx 1%.
O=C(NCCC1=CCCCC1)C1CCC(CNc2c(N3CCCC3)c(=O)c2=O)CC1 (stereo not given) was read as HT1080NT lethal 4%, ELG1 repair inh -2%, DT40 TDP1 no CPT -7%, TDP1 cell CPT -11%, IL1B secr inh -28 and HT1080 IDH1KD tx 8%.
For c1ccc(Cc2nc3ccccc3n2Cc2ccccc2)cc1 the results were HT1080NT lethal -29%, ELG1 repair inh -10%, DT40 TDP1 no CPT inconclusive, TDP1 cell CPT -21%, IL1B secr inh -9 and HT1080 IDH1KD tx inconclusive.
For CCOC(=O)C1CCCN(C(=O)c2cc3c(Cl)nc4ccccc4c3s2)C1 (stereo not given) the results were DT40 TDP1 no CPT 18µM* and TDP1 cell CPT inconclusive.
Screening Nc1ccn(C2OC(CCl)C(O)C2O)c(=O)n1 (stereo not given) returned HT1080NT lethal -26%, DT40 TDP1 no CPT 3.7µM*, TDP1 cell CPT 2.6µM*, IL1B secr inh 21 and HT1080 IDH1KD tx inconclusive.
For Cc1[nH]n(C2=NCCS2)c(=O)c1N=Nc1cccc(C(F)(F)F)c1 the results were HT1080NT lethal inconclusive, ELG1 repair inh 2.9µM*, DT40 TDP1 no CPT 2.6µM*, TDP1 cell CPT 3.7µM*, IL1B secr inh 198 and HT1080 IDH1KD tx inconclusive.
CCOC(=O)C1=C(C)Nc2ncnn2C1c1cccnc1 (stereo not given) was read as HT1080NT lethal 8%, ELG1 repair inh -9%, DT40 TDP1 no CPT -6%, TDP1 cell CPT -14%, IL1B secr inh 3 and HT1080 IDH1KD tx 5%.
`CCOc1ccc(S(=O)(=O)NCc2ccncc2)cc1` gave HT1080NT lethal -16%, ELG1 repair inh inconclusive, DT40 TDP1 no CPT 0.52µM*, TDP1 cell CPT 0.46µM*, IL1B secr inh -12 and HT1080 IDH1KD tx -18%.
Screening CN(C)CCC(C(=O)c1ccccc1)c1cccnc1 (stereo not given) returned HT1080NT lethal 10%, DT40 TDP1 no CPT -25%, TDP1 cell CPT -16%, IL1B secr inh -3 and HT1080 IDH1KD tx 20%.
COc1ccc(-c2nnc(OCc3ccccc3)c3ccccc23)cc1 was read as HT1080NT lethal -20%, ELG1 repair inh inconclusive, DT40 TDP1 no CPT inconclusive, TDP1 cell CPT inconclusive, IL1B secr inh -87* and HT1080 IDH1KD tx -9%.
O=C(c1ccccc1)c1cccc(NC(=O)c2ccc(Br)o2)c1 was read as HT1080NT lethal -21%, ELG1 repair inh -17%, DT40 TDP1 no CPT inconclusive, TDP1 cell CPT inconclusive, IL1B secr inh -64* and HT1080 IDH1KD tx -24%.
OC(c1ccc2c(c1)CN(Cc1cccn1-c1cccnc1)CCO2)C1CCCCC1 (stereo not given) was read as DT40 TDP1 no CPT -29% and TDP1 cell CPT inconclusive.
`CC(NCCS(=O)(=O)c1ccc(Cl)cc1)c1cccc(Cl)c1` (stereo not given) gave HT1080NT lethal -8%, ELG1 repair inh -19%, DT40 TDP1 no CPT inconclusive, TDP1 cell CPT 0%, IL1B secr inh -60* and HT1080 IDH1KD tx -11%.
Screening O=c1[nH]cnc2n[nH]nc12 returned DT40 TDP1 no CPT inconclusive and TDP1 cell CPT -8%.
For COc1ccc(C2CC(=O)c3cnc4c(-c5ccc(F)cc5)c(C)nn4c3C2)cc1OC (stereo not given) the results were DT40 TDP1 no CPT -5% and TDP1 cell CPT 4%.
